{"source": "PubChem BioAssay AID1240", "about": "(Sanford-Burnham Center for Chemical Genomics, 2008)", "note": "Among all 50,000 compounds or so, about 800 (1.6%) showed an effect of 50% or more. What follows is part of a selection rich in strong results, with near analogues and random picks from the rest.", "data": [{"target": "Bcl-2-like protein 10 (Homo sapiens) (UniProt Q9HD36)", "sequence (Q9HD36 whole entry, looked up)": "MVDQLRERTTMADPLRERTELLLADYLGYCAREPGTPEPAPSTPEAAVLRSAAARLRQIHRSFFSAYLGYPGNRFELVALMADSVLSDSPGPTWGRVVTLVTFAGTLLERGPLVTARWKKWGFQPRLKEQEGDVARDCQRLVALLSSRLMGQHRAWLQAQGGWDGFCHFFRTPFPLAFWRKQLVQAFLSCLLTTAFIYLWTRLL", "assay": "Phenotype converters, Bcl-B/TR3 peptide binding displacement, primary biochemical FP (AID 1240);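 further: 0% = Bcl-B with tracer peptide and DMSO and 100% = tracer peptide lacking Bcl-B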", "conditions": "GST-Bcl-B / FITC-TR3 peptide fluorescence polarization; stronger effect = higher value; compound at 3.75 mg/L", "units": {"displacement": "%"}, "values": [{"smiles": "O=C1OC(c2ccccc2I)=N/C1=C\\c1cccc([N+](=O)[O-])c1", "displacement": -4}, {"smiles": "O=C1NC(=O)C(=Cc2ccc(-c3cc(Cl)c([N+](=O)[O-])cc3Cl)o2)C(=O)N1", "displacement": 81.2}, {"smiles": "COc1ccc(/C=C2/C(=O)ON=C2c2ccccc2)cc1", "displacement": 13.6}, {"smiles": "CC(=O)NC1=NC(=O)/C(=C\\c2ccc(-c3ccccc3C(=O)O)o2)S1", "displacement": 14.5}, {"smiles": "CCOC(=O)COc1cc(Br)c(/C=c2\\sc3nc4ccccc4n3c2=O)cc1OC", "displacement": 11.1}, {"smiles": "CCOC(=O)C1=C(C)N=c2s/c(=C\\c3ccc(I)cc3)c(=O)n2C1c1ccc(OC)c(OC)c1", "note": "(centres undefined)", "displacement": 111}, {"smiles": "CNc1ccc([N+](=O)[O-])cc1N/C=C1\\CCc2ccccc2C1=O", "displacement": 126}, {"smiles": "COc1ccc(C2=C/C(=C\\c3ccc(OC(C)=O)c(OC)c3)C(=O)O2)cc1", "displacement": 39.4}, {"smiles": "CCOC(=O)c1c(NC(=O)COc2ccccc2C)sc(C(=O)Nc2ccccc2F)c1C", "displacement": -0.6}, {"smiles": "O=C1NC(=O)N(c2ccc(Cl)cc2)C(=O)/C1=C/c1ccc(-c2ccc(Cl)cc2[N+](=O)[O-])o1", "displacement": 10.6}, {"smiles": "CC(Oc1ccccc1)C(=O)N1CCC(Cc2ccccc2)CC1", "note": "(centres undefined)", "displacement": 3.1}, {"smiles": "CN1C(=O)/C(=C/c2ccc3c(c2)OCO3)SC1=S", "displacement": 80.3}, {"smiles": "CCc1ccc(NC(=O)c2cncc(Br)c2)cc1", "displacement": 15}, {"smiles": "COC(=O)CSc1nnc2n(-c3ccc(OC)cc3)c(=O)c3c4c(sc3n12)CCCC4", "displacement": 5.6}, {"smiles": "COc1ccc(N2C(=O)NC(=O)/C(=C/c3cccn3-c3cccc([N+](=O)[O-])c3)C2=O)cc1", "displacement": -4}, {"smiles": "CCOc1cc(C(=O)Nc2ccc3c(c2)OCCO3)cc(OCC)c1OCC", "displacement": -7.7}, {"smiles": "O=c1c(C=NCc2cccs2)c(C(F)(F)F)[nH]n1-c1nc2ccccc2s1", "displacement": -13.8}, {"smiles": "O=C1OC(c2ccccc2)=C/C1=C/c1ccc2c(c1)OCO2", "displacement": -0.2}, {"smiles": "CC(=O)Nc1ccc(S(=O)(=O)Nc2ccc(C(=O)Nc3nccs3)cc2)cc1", "displacement": 7.5}, {"smiles": "CSc1nnc2c(n1)OC(c1ccc(OCc3ccccc3)cc1)Nc1ccccc1-2", "note": "(centres undefined)", "displacement": 7.4}, {"smiles": "O=C(CSCC(=O)Nc1cccc(C(F)(F)F)c1)Nc1ccccc1", "displacement": -10.4}, {"smiles": "Oc1c(C=Nc2cccc3nsnc23)sc2ccccc12", "displacement": -12.3}, {"smiles": "CCc1ccccc1NC(=O)/C(C#N)=C\\c1ccc(Sc2ccccc2)o1", "displacement": -12.2}, {"smiles": "CCCOc1ccc(N2C(=O)CC(NCCNc3ccc([N+](=O)[O-])cn3)C2=O)cc1", "note": "(centres undefined)", "displacement": -1.7}, {"smiles": "CCC1=NN2C(=N)/C(=C/c3ccc(-c4ccc(C(=O)O)cc4)o3)C(=O)N=C2S1", "displacement": 44.1}, {"smiles": "N#C/C(=C\\c1ccc(C(=O)O)cc1)C(=O)NCC1CCCO1", "note": "(centres undefined)", "displacement": 0}, {"smiles": "CCCCc1ccc(-c2csc(/C(C#N)=C/c3ccc(O)c(OC)c3)n2)cc1", "displacement": 2.4}, {"smiles": "COc1ccc(OC)c(/C=C2/C=C(c3ccccc3)OC2=O)c1", "displacement": -24.5}, {"smiles": "CC1(C)CC(=O)C2=C(C1)Nc1ccccc1NC2c1cccc(Br)c1", "note": "(centres undefined)", "displacement": 2.4}, {"smiles": "O=C1/C(=C/c2cccc3ccccc23)SC(=S)N1Cc1ccco1", "displacement": 79.2}, {"smiles": "Cc1ccc(C(=O)Nc2cc(-c3cccc(C)c3)[nH]n2)cc1", "displacement": 6.2}, {"smiles": "Cc1ccc(S(=O)(=O)N/N=C/c2ccc(-c3ccc([N+](=O)[O-])cc3C)o2)cc1", "displacement": 52.8}, {"smiles": "Cc1ccc(-c2nnc(N)s2)cc1C", "displacement": 5.1}, {"smiles": "CC(C)(C)C1CCc2c(sc(NC(=O)c3ccccc3)c2C(N)=O)C1", "note": "(centres undefined)", "displacement": 37}, {"smiles": "O=C(O)c1ccc(-c2ccc(OC(F)(F)F)cc2)o1", "displacement": -7.6}, {"smiles": "O=C1c2ccccc2-c2onc3ccc(Nc4cccc([N+](=O)[O-])c4)c1c23", "displacement": 24.2}, {"smiles": "COc1cccc(C2C(C(=O)Nc3ccccc3)=C(C)N=c3s/c(=C\\c4ccc(O)cc4)c(=O)n32)c1", "note": "(centres undefined)", "displacement": -6.7}, {"smiles": "CC(C)C1=NN2C(=N)/C(=C/c3ccc(-c4ccc(F)c(Cl)c4)o3)C(=O)N=C2S1", "displacement": 146}, {"smiles": "Cc1ccc(C(=O)NC(NC(=S)Nc2cccc3ccccc23)C(Cl)(Cl)Cl)cc1", "note": "(centres undefined)", "displacement": 54.9}, {"smiles": "COc1ccc(/C=C2\\C=C(c3ccc(Cl)cc3)OC2=O)cc1OC", "displacement": 147}, {"smiles": "CCN(CC)S(=O)(=O)c1ccc(NC(=O)c2ccco2)cc1", "displacement": -5.1}, {"smiles": "Cc1ccc(C23CC4CC(CC(C(=O)Nc5ccc(F)cc5F)(C4)C2)C3)cc1", "displacement": -3.1}, {"smiles": "O=C(NCC1CCCO1)c1ccc(C2SCC(=O)N2Cc2ccccc2)cc1", "note": "(centres undefined)", "displacement": -12.3}, {"smiles": "COc1ccc(Cl)cc1/C=C(/C#N)C(=O)Nc1cccc(Br)c1", "displacement": 14.8}, {"smiles": "CC(=O)c1ccc(NC(=O)c2cnccn2)cc1", "displacement": 37.3}, {"smiles": "O=C(Nc1nc2ccc(Br)cc2s1)c1cccs1", "displacement": -3.7}, {"smiles": "O=c1oc2cc(O)ccc2cc1-c1csc(-c2ccc(-c3ccccc3)cc2)n1", "displacement": 116}, {"smiles": "Cc1ccc(/C=N\\N2CCN(c3ccccc3)CC2)cc1", "displacement": -3.9}, {"smiles": "CCc1ccccc1N1C(=O)CC(Sc2nc(C)cc(C)n2)C1=O", "note": "(centres undefined)", "displacement": 10.8}, {"smiles": "O=c1c2ccccc2nc(/C=C\\c2ccccc2O)n1-c1cccc2ccccc12", "displacement": -6.6}, {"smiles": "O=C(COc1ccccc1[N+](=O)[O-])Nc1ccc2oc(-c3cccc4ccccc34)nc2c1", "displacement": 56.9}, {"smiles": "CC(=O)Nc1ccccc1NC(=O)COc1ccccc1C", "displacement": 11.1}, {"smiles": "CC1CN(CC(O)COc2ccc3ccccc3c2)CC(C)O1", "note": "(centres undefined)", "displacement": 0.2}, {"smiles": "Cc1cc(NCCCN(C)C)n2c(nc3ccccc32)c1C#N", "displacement": -13.5}, {"smiles": "COC(=O)c1ccc(N/C=C\\C(=O)c2ccc3c(c2)OCO3)cc1", "displacement": 23.7}, {"smiles": "COc1cccc(C2C(C(=O)Nc3ccccc3)=C(C)N=c3s/c(=C/c4ccccc4OC)c(=O)n32)c1", "note": "(centres undefined)", "displacement": 12.1}, {"smiles": "Cc1ccc(C(=O)/C=C/Nc2ccc(Cl)c(Cl)c2)cc1", "displacement": 126}, {"smiles": "Cc1ccc(NC(=O)CN(c2ccc(C(C)C)cc2)S(=O)(=O)c2ccccc2)c(C)c1", "displacement": 5.6}, {"smiles": "O=C1S/C(=C\\c2ccc(-c3ccccc3[N+](=O)[O-])o2)C(=O)N1c1ccccc1", "displacement": 47.7}, {"smiles": "COc1ccc(N2C(=O)/C(=C\\c3cc(OC)ccc3OC)SC2=S)cc1", "displacement": 28.3}, {"smiles": "CCOc1ccc(/C=C2/SC(=S)NC2=O)c(OCC)c1", "displacement": 114}, {"smiles": "COC(=O)c1ccc(-c2ccc(/C=C3/SC(=S)N(c4ccccc4)C3=O)o2)cc1", "displacement": 12.6}, {"smiles": "C=CCN1C(=O)/C(=C/c2cc(C)n(-c3ccc(C(=O)OC)cc3)c2C)SC1=S", "displacement": 109}, {"smiles": "COc1ccccc1C/C(N)=N/OC(=O)c1ccc(I)cc1", "displacement": 10.8}, {"smiles": "O=c1/c(=C/c2ccccc2OCc2ccccc2F)sc2nc3ccccc3n12", "displacement": 12.4}, {"smiles": "Cc1ccc(C(=O)Nc2cccc(NC(=O)c3ccco3)c2)cc1C", "displacement": 60.4}, {"smiles": "CCOC(=O)C1=C(C)N=c2s/c(=C\\c3ccccc3Cl)c(=O)n2C1c1ccc(OC)c(OC)c1", "note": "(centres undefined)", "displacement": 106}, {"smiles": "CCOc1cc(/C=C2\\C(=O)NC(=O)N(c3cc(C)cc(C)c3)C2=O)cc(Cl)c1O", "displacement": 11.4}, {"smiles": "COC(=O)c1c(C)oc2ccc(OCc3cccc(Br)c3)cc12", "displacement": 9.3}, {"smiles": "O=C1CSC(c2cn(-c3ccccc3)nc2-c2ccc(Cl)cc2)N1Cc1ccccc1", "note": "(centres undefined)", "displacement": -6.5}, {"smiles": "Cc1ccc2c(Cl)c(C(=O)NCC3CCCO3)sc2c1", "note": "(centres undefined)", "displacement": -20.5}, {"smiles": "O=Cc1cc(Br)ccc1OCc1c(F)cccc1Cl", "displacement": 0.3}, {"smiles": "S=C1NC(c2ccccc2)=NCN1c1ccccc1", "displacement": 1.8}, {"smiles": "C=CCN1C(=O)/C(=C\\c2ccc(OCc3ccc(Br)cc3)c(OC)c2)SC1=S", "displacement": -11.3}, {"smiles": "COCCNC(=O)c1nn2c(C(F)(F)F)cc(-c3ccc(OC)cc3)nc2c1Cl", "displacement": -2.4}, {"smiles": "COc1ccccc1NC(=O)CSc1ncn[nH]1", "displacement": 2.5}, {"smiles": "Cc1ccc(-c2nc3ccccc3o2)cc1NC(=O)c1ccc2c(c1)OCCO2", "displacement": 45.1}, {"smiles": "CCN(CC)Cc1c(O)ccc2c(-c3ccccc3)cc(=O)oc12", "displacement": -8.3}, {"smiles": "C=CCN1C(=O)/C(=C\\c2ccc(-c3ccc(F)cc3)o2)C(=O)NC1=S", "displacement": -3.3}, {"smiles": "O=C(Nc1ccccn1)c1cc(-c2ccc(Cl)c(Cl)c2)nc2ccccc12", "displacement": 10}, {"smiles": "O=Cc1ccc(/C=C2/SC(=S)N(Cc3ccccc3)C2=O)cc1", "displacement": 10.5}, {"smiles": "COc1ccc(N2C(=O)NC(=O)/C(=C/c3ccc(-c4ccccc4[N+](=O)[O-])o3)C2=O)cc1", "displacement": -46.3}, {"smiles": "COc1ccc(N2C(=O)/C(=C/c3ccc(-c4ccccc4[N+](=O)[O-])o3)SC2=S)cc1", "displacement": 11.9}, {"smiles": "COc1ccc(-n2nnnc2C(=Cc2ccc(N(C)C)cc2)c2nnnn2-c2ccc(OC)cc2)cc1", "displacement": 157}, {"smiles": "CN1C(=O)NC(=O)/C(=C\\c2ccc(Cl)cc2Cl)C1=O", "displacement": 3.8}, {"smiles": "CC(=O)Oc1cc2ccccc2cc1O", "displacement": 3.9}, {"smiles": "CC(=O)N(c1ccc(Br)cc1)C1SC(=O)N(c2cccc(C)c2)C1=O", "note": "(centres undefined)", "displacement": -0.5}, {"smiles": "Cc1cc(C=C2C(=O)c3ccccc3C2=O)c(C)n1-c1ccc(N2CCOCC2)cc1", "displacement": 0.7}, {"smiles": "COc1ccc(/C=C2/N=C(c3ccc(C)cc3)OC2=O)cc1Br", "displacement": 127}, {"smiles": "Cc1cc(C)nc(NS(=O)(=O)c2ccc(N/C=C\\C(=O)c3ccc4ccccc4c3)cc2)n1", "displacement": 14.7}, {"smiles": "COc1cc([N+](=O)[O-])ccc1-c1ccc(/C=C2\\C(=O)N(c3ccc(S(N)(=O)=O)cc3)N=C2C)o1", "displacement": 5.3}, {"smiles": "Cc1sc(NC(=O)c2ccc(Br)o2)c(C(N)=O)c1C", "displacement": 10}, {"smiles": "COc1ccccc1CNC(=O)c1cccc(Cl)c1", "displacement": -6.1}, {"smiles": "CCOc1ccc(C(=O)Nc2ccc(-c3nc4ccc(C)cc4o3)cc2)cc1Cl", "displacement": 104}, {"smiles": "CCc1cc(=O)oc2cc(OC(C)=O)ccc12", "displacement": 12.3}, {"smiles": "COC(=O)C1=C(C)N(c2ccc(C)cc2)/C(=C\\c2ccc(OCC(=O)Nc3ccccc3Cl)cc2)C1=O", "displacement": 7.6}, {"smiles": "COc1ccc(/C=C/C(=O)c2ccc(Br)cc2)cc1[N+](=O)[O-]", "displacement": 12.9}, {"smiles": "O=C1CC(N2CCN(Cc3ccccc3)CC2)C(=O)N1c1ccc(Cl)c(Cl)c1", "note": "(centres undefined)", "displacement": 1.7}, {"smiles": "COc1ccc(-c2nnc(-c3cccc([N+](=O)[O-])c3)o2)cc1", "displacement": 5.8}, {"smiles": "Cc1onc(-c2ccccc2Cl)c1C(=O)NC12CC3CC(CC(C3)C1)C2", "displacement": 1}, {"smiles": "CCOc1cc(/C=C2\\SC(=S)NC2=O)ccc1OCc1c(C)no[n+]1[O-]", "displacement": 117}, {"smiles": "O=C(Cn1cc(/C=C2\\NC(=O)NC2=O)c2ccccc21)Nc1ccccc1", "displacement": 7.5}, {"smiles": "O=C(Cn1cc(/C=C2/C(=O)NC(=O)N(c3cccc(F)c3)C2=O)c2ccccc21)Nc1ccccc1", "displacement": 116}, {"smiles": "COC(=O)c1ccc(/C=C2\\N=C(c3ccc(C(C)(C)C)cc3)OC2=O)cc1", "displacement": 11.1}]}]}
